In PubChem BioAssay one finds composite z-score, composite Z-score and z-score data, which are given here for 6 compounds.

Activity calls are given as the source filed them.

One assay deals with Albumin (Bos taurus) (UniProt P02769). In words: bovine serum albumin binders on microarray, profiling panel, artefact control for SMM control protein annotation, biochemical, small-molecule microarray, Alexa647 label, 635/667 nm fluorescence (AID 1118).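 Also: score merges 667 nm emission intensity and signal-to-noise per printed compound spot.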 The following applies: BSA-A647 binding, fluorescence 635 nm, higher = more signal.
Assay [1] is described as follows: small-molecule microarray binders of probe aXIP, primary screen, biochemical, NeuroSMM set, 635/667 nm fluorescence (AID 1119).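 Also: probe is the protein aXip251-270 applied at 1 µg/mL to compound-printed slides; binding of probe to printed compounds measured as 667 nm fluorescence plus signal to noise.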 Conditions: higher = more signal, called active from +8 up or from −8 down.
Assay [2] can be described thus: small-molecule binders of probe aNOTCH3, primary screen, biochemical, small-molecule microarray, 635/667 nm fluorescence (AID 1120).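 Also: probe is a biotin-tagged antibody raised against NOTCH3 rather than NOTCH3 protein; score merges spot fluorescence near 667 nm with spot signal to noise.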 The following applies: higher = more signal.
The nature of assay [3]: small-molecule binders of probe aNOTCH2, primary screen, biochemical, small-molecule microarray, 635/667 nm fluorescence (AID 1121).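 Also: score merges feature fluorescence read at 667 nm with its signal to noise.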 The following applies: higher = more signal.
Assay [4] has as its target Carbonic anhydrase 2 (Homo sapiens) (UniProt P00918). In words: CAII small-molecule binders, profiling panel, biochemical, small-molecule microarray, Alexa647-labelled CAII (AID 1122). The following applies: CAII-A647 binding fluorescence, higher = more signal.
Assay [5] in a line: COS7 lysate on small-molecule microarray, probe aHis, 635 nm (AID 1123).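 Also: z-score combines 667nm fluorescence intensity with signal-to-noise per printed compound spot.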 The following applies: COS7 cell lysate, fluorescence, higher = more signal.
Assay [6] in a line: compound binding in COS7 lysate, probe aLAP1, primary screen, cell lysate, small-molecule microarray (AID 1124).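 Also: lysate comes from COS7 cells expressing LAP1 and is applied at 0.3 µg/mL; score merges spot fluorescence near 667 nm with signal-to-noise over triplicate slides.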 Conditions: probe aLAP1, fluorescence, higher = more signal.
Another assay has as its system Sam68 (KHDRBS1). In words: Sam68 small-molecule binders, primary screen, biochemical, small-molecule microarray, 635 nm fluorescence (AID 1125).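 Also: score merges 667 nm channel intensity with signal to noise over triplicate slides.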 The following applies: small-molecule microarray binding, higher = more signal.
In assay [7] the test system is Chordin-like protein 2 (CHRDL2). In words: CHRDL2 small-molecule binders, primary screen, biochemical, small-molecule microarray, 635 nm fluorescence (AID 1126).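 Also: printed compound slides probed with Chrdl2 protein at 4 µg/mL for 1 h at 4 C; score merges 667 nm emission intensity with signal to noise over three replicate slides.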 The following applies: small-molecule microarray binding, fluorescence 635 nm; higher = more signal.
Assay [8] concerns the target Concanavalin-A (Canavalia ensiformis) (UniProt P02866). In words: ConA small-molecule binders, primary screen, artefact control for SMM control protein annotation, biochemical, small-molecule microarray, Alexa647 label, 635 nm (AID 1127).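 Also: z combines 667 nm emission intensity with signal-to-noise across three replicate slides.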 The following applies: ConA-A647 binding fluorescence, higher = more signal.
Assay [9] is described as follows: anti-His antibody binders, primary screen, artefact control for SMM control protein annotation, biochemical, small-molecule microarray, 635 nm fluorescence (AID 1128).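 Also: score merges feature fluorescence with signal-to-noise for each printed compound spot.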 Conditions: anti-His Alexa647 antibody binding, higher = more signal.
Assay [10] has as its system Human papillomavirus type 1a E7 protein (residues 1-88). The assay is described as follows: HPV1a E7 small-molecule binders, primary screen, biochemical, small-molecule microarray, residues 1-88, 635 nm (AID 1129). Conditions: small-molecule microarray binding, fluorescence 635 nm; higher = more signal.
In assay [11] the target is Focal adhesion kinase 1 (Homo sapiens) (UniProt Q05397). The assay is described as follows: small-molecule microarray binders of FAK, primary screen, biochemical, 635/667 nm fluorescence, BSA, DTT (AID 1130).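 Also: composite of spot emission at 667 nm and signal to noise over triplicate slides.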 The following applies: PTK2 binding, 635 nm fluorescence, higher = more signal.
Assay [12] deals with Fibrinogen (Alexa647-labelled). In words: fibrinogen binders on compound microarrays, profiling panel, artefact control for SMM control-protein annotation, biochemical, small-molecule microarray, 635/667 nm fluorescence (AID 1131).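 Also: z-score merges 667 nm fluorescence with per-spot signal-to-noise over triplicate slides.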 Conditions: fibrinogen-A647 binding fluorescence, higher = more signal.
Assay [13] addresses Follistatin (Homo sapiens) (UniProt P19883). In words: follistatin binders on small-molecule microarrays, primary screen, biochemical, small-molecule microarray, 635/667 nm fluorescence (AID 1132). Conditions: FST binding, 635 nm fluorescence, higher = more signal.
Assay [14] deals with Fibroblast growth factor 2 (Homo sapiens) (UniProt P09038). In words: FGF2 binders on small-molecule microarrays, primary screen, biochemical, small-molecule microarray, 635/667 nm fluorescence (AID 1133). Conditions: small-molecule microarray binding, FGF2, fluorescence 635/667; higher = more signal.
The nature of assay [15]: mitochondrial membrane potential change in A549 cells, profiling panel, cell-based, JC-1 fluorescence, basal, 24 h, 100 nL (AID 1138).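 Also: A549 lung adenocarcinoma cells under basal conditions with no added stimulus; test concentration not given here.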 Conditions: higher = more signal.
The next assay relates to Lefty1. The assay is described as follows: Lefty1 binders on small-molecule microarrays, primary screen, biochemical, small-molecule microarray, 635/667 nm fluorescence (AID 1139). Conditions: small-molecule microarray binding, fluorescence 635/667; higher = more signal.
Assay [16] has as its system wheat germ agglutinin (Triticum aestivum), Alexa647-labelled. The assay is described as follows: wheat germ agglutinin binders on compound microarrays, profiling panel, artefact control for SMM control-protein annotation, biochemical, small-molecule microarray, 635/667 nm fluorescence (AID 1140).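 Also: score merges 667 nm feature emission with signal to noise over triplicate slides.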 The following applies: WGA-A647 binding, 635 nm fluorescence, higher = more signal.

Assay [17] deals with Luciferin 4-monooxygenase (Photinus pyralis) (UniProt P08659). The assay is described as follows: firefly luciferase enzyme inhibitors, primary screen, biochemical, luminescence, purified enzyme, 2006 set (AID 1141).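 Also: cell-free assay with purified firefly luciferase at 100 ng per well in PBS; test concentration not given here.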 The following applies: SteadyGlo luminescence, 30 min, higher = more signal, called active from +8 up or from −8 down.
Sequence of Luciferin 4-monooxygenase (Photinus pyralis) (P08659 whole entry, looked up): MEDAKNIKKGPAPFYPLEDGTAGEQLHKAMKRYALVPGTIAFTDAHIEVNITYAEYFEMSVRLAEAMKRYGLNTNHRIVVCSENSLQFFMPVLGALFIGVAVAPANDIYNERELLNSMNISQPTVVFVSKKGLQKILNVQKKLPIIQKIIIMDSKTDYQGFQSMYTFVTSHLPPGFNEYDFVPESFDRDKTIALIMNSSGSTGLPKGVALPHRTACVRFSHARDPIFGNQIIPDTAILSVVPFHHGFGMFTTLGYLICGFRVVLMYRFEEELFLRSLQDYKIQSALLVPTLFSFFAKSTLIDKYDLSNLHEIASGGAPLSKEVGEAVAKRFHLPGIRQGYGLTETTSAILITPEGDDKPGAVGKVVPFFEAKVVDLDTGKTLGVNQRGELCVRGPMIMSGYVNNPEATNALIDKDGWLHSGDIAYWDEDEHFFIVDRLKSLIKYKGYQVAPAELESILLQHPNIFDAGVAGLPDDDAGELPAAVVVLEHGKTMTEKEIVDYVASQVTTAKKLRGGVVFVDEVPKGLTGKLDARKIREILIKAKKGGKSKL

Sequence of Follistatin (Homo sapiens) (P19883 whole entry, looked up): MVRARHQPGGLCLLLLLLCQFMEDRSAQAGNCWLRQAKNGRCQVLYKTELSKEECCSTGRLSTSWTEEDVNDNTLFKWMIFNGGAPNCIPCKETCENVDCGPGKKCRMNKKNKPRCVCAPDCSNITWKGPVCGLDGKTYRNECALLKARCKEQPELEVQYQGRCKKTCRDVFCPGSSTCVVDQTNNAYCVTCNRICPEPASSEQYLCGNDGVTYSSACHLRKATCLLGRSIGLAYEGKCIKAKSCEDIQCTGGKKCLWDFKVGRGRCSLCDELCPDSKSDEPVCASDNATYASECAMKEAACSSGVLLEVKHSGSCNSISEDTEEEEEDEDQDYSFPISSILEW
Sequence of Fibroblast growth factor 2 (Homo sapiens) (P09038 whole entry, looked up): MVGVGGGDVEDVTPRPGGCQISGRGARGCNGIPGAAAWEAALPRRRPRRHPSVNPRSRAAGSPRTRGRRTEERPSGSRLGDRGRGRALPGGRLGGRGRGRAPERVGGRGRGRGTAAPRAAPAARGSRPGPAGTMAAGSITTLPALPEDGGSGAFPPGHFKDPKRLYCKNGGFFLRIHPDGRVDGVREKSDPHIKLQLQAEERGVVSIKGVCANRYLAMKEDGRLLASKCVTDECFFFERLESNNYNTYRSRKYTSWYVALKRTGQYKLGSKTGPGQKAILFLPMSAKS
Sequence of Concanavalin-A (Canavalia ensiformis) (P02866 whole entry, looked up): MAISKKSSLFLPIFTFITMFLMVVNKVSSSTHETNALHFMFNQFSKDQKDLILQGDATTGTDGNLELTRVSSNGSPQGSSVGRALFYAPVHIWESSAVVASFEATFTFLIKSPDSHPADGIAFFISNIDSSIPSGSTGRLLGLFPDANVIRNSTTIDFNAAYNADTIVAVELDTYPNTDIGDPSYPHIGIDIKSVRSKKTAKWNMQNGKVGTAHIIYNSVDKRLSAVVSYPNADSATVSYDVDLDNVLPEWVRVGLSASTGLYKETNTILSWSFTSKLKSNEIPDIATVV
Sequence of Focal adhesion kinase 1 (Homo sapiens) (Q05397 whole entry, looked up): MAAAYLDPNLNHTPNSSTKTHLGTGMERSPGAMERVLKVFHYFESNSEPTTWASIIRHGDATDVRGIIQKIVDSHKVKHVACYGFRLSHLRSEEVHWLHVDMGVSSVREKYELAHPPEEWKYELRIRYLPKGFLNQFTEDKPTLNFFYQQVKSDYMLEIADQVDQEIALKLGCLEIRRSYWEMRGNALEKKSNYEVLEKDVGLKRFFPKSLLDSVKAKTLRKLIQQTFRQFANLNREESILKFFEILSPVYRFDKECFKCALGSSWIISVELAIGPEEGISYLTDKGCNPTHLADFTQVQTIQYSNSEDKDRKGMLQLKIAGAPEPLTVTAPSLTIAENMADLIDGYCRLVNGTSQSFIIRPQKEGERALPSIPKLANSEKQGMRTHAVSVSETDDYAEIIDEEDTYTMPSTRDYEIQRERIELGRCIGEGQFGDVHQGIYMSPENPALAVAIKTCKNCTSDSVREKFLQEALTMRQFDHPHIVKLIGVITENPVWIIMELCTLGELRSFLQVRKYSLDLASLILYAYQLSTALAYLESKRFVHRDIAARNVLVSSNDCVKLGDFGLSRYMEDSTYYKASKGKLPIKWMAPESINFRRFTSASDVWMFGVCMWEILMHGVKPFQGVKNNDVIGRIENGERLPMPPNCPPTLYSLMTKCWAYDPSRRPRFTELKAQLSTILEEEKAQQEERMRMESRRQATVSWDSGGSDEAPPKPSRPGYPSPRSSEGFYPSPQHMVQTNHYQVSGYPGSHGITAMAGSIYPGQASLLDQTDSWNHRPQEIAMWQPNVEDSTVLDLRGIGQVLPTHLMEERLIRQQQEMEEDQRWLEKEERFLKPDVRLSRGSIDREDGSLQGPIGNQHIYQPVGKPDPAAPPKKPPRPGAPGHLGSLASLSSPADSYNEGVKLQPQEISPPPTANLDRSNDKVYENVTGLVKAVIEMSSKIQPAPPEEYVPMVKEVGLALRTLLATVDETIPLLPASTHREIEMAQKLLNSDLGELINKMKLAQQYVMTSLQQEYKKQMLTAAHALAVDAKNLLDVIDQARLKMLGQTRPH
Sequence of Albumin (Bos taurus) (P02769 whole entry, looked up): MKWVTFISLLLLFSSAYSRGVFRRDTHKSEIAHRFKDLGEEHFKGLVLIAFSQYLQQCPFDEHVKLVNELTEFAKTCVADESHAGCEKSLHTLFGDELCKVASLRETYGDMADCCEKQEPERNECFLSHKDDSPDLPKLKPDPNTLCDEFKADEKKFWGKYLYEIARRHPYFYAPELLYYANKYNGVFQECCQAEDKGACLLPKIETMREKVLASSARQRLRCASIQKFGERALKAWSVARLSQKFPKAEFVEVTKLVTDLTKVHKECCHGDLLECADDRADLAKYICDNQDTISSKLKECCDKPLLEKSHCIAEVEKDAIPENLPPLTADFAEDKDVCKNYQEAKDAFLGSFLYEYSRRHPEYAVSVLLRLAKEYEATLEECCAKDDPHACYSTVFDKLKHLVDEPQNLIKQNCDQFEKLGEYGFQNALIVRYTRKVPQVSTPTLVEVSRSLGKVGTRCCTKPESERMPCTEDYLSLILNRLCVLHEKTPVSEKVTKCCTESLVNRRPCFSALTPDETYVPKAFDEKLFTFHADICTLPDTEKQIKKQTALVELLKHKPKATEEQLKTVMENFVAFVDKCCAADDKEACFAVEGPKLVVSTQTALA

On to `CC(C)[Si]1(C(C)C)OCc2cc(C3CC3)nc(-c3ccc(Oc4ccccc4)cc3)c21`, for which the composite z-score was -0.808 with Albumin (Bos taurus); -0.177 in assay [2]; -0.108 in assay [3]; -0.204 in assay [4]; 0.0215 in [5]; -0.238 in assay [6]. In addition, the composite z-score is -0.459 in the assay with Sam68 (KHDRBS1); -0.368 in assay [7]; -0.725 in assay [8]; -0.33 in [9]; -1.1 in [10]; -0.0826 in assay [11]. In addition, the composite z-score was -0.753 in assay [12]; -0.538 in assay [13]; -0.206 in [14]; -0.365 in the assay on Lefty1; -0.596 in assay [16]. The composite Z-score in assay [1] is -0.26 (inactive). Further, the figures for the z-score in assay [15] and in assay [17] were 0.546 and -0.311 (inactive), respectively.

On to `CC(C)c1ccc(NN2C(C(O)c3ccc(C#N)cc3)C=CC3C(=O)N(c4ccccc4)C(=O)C32)cc1` (stereo not given), for which the composite z-score was 1.04 with Albumin (Bos taurus); 0.33 in assay [2]; -0.0296 in assay [3]; 0.358 in assay [4]; 2.84 in [5]; 0.982 in assay [6]. Also, the composite z-score was 1.3 in the assay on Sam68 (KHDRBS1); 0.0494 in assay [7]; 0.926 in [8]; 0.433 in assay [9]; 1.21 in assay [10]; 1.97 in [11]. The composite z-score was 1.04 in assay [12]; 1.01 in assay [13]; -0.14 in assay [14]; -0.278 in the assay on Lefty1; 0.949 in assay [16]. The composite Z-score in assay [1] is 0.238 (inactive). The z-score in assay [15] was -0.131; in assay [17] it was -0.973 (inactive).

`CN(C)CCCCCCNC(=O)[C@@H]1C[C@@H]2C(=O)N3CCC[C@H]3C(=O)N2[C@@H]1c1cccc(OCCO)c1`: the composite z-score with Albumin (Bos taurus) was -0.694; in assay [2], 0.278; in assay [3] it was -0.13; in assay [4], 0.591; in assay [5], 2.73; in assay [6], 0.87. Also, the composite z-score with Sam68 (KHDRBS1) stood at 1.31; in assay [7], 1.42; in [8] it was 1.13; in assay [9] it was 2.58; in assay [10], 1.23; in assay [11], 0.338. For the same compound, the composite z-score in [12] came to 0.552; in assay [13], 1.37; in [14] it was 1.58; with Lefty1, 1.48; in assay [16] it was 1.1. Moreover, in assay [1], the composite Z-score was 0.759 (inactive). Also, the z-score was -0.17 in assay [15] and -0.138 (inactive) in assay [17].

Turning to `CCOC(=O)C[C@H]1[C@H](OC(=O)c2cc3ccccc3oc2=O)[C@@H](NC(=O)c2ccc3ccccc3n2)c2cc(OCCCO)ccc2N1C(=O)Cc1ccc(OC)cc1`, the composite z-score is 0.463 with Albumin (Bos taurus); 0.127 in assay [2]; -0.0878 in [3]; 0.356 in assay [4]; 0.219 in assay [5]; -0.0863 in assay [6]. Further, the composite z-score with Sam68 (KHDRBS1) amounted to 1.22; in assay [7], 0.368; in assay [8] it was 1.05; in assay [9], 0.357; in [10], 1.18; in [11], 0.277. Moreover, the composite z-score was 0.953 in [12]; 1.06 in assay [13]; 0.509 in [14]; 1.06 with Lefty1; 0.275 in assay [16]. In addition, the composite Z-score in assay [1] is 0.35 (inactive). Also, the z-score in [15] is 0.57; in assay [17] it was 0.798 (inactive).

Turning to `O[C@@H](Cc1ccccc1)[C@@H](/C=C/C1CC1)N(CC#Cc1ccccc1)Cc1ccccc1Br`, the composite z-score was -0.144 in the assay with Albumin (Bos taurus); -0.218 in assay [2]; -0.171 in assay [3]; -0.0441 in assay [4]; 0.41 in [5]; 0.146 in [6]. The composite z-score with Sam68 (KHDRBS1) is -1.33; in assay [7] it was -1.36; in assay [8] it was -0.564; in assay [9], 0.167; in assay [10] it was -0.33; in [11], 0.284. Besides, the composite z-score in [12] was -0.651; in assay [13], -1.12; in assay [14] it was -1.71; in the assay with Lefty1, -0.512; in assay [16], -1.11. The composite Z-score in assay [1] was 0.586 (inactive). The z-score in assay [15] is 0.163; in [17] it was -0.375 (inactive).

In the case of `COc1ccc([Si](C)(C)[C@@H]2[C@@H](CC(=O)N3Cc4ccccc4C[C@H]3CO)O[C@]3(C(=O)N(Cc4ccc(N5C(=O)c6cccc7cccc5c67)cc4)c4ccccc43)[C@H]2C)cc1`, the composite z-score in the assay with Albumin (Bos taurus) was -0.604; in [2], 0.171; in assay [3] it was -0.0728; in assay [4], 0.351; in assay [5], 1.25; in assay [6] it was -0.0469. For the same compound, the composite z-score with Sam68 (KHDRBS1) is 1.31; in assay [7], 1.18; in assay [8], 0.988; in assay [9], 0.0827; in [10], 1.18; in assay [11], 0.949. For the same compound, the composite z-score in assay [12] came out at 0.706; in [13], 1.33; in [14] it was 1.59; in the assay with Lefty1, 1.11; in [16], 0.323. Besides, the composite Z-score in assay [1] is 0.535 (inactive). The z-score in [15] was 1.2; in [17], -1.05 (inactive).
